# Results from PMC7862700, “An all-to-all approach to the identification of sequence-specific readers for epigenetic DNA modifications on cytosine”.
# Legend:
# Assay in all cases: DAPPL (digital affinity profiling via proximity ligation, sequencing); 10 mM Tris-HCl pH 7.5, 50 mM NaCl, 1 mM DTT, 4% glycerol, room temperature, 30 min; GST-TFs on glutathione beads, 16-mer random dsDNA library, 0.1% formaldehyde crosslink after washing; high values mean tight binding
# Conditions in all cases: protein: recombinant; tags: N-terminal GST; dsDNA, one strand shown
# [1] = target: T1, FEV (Homo sapiens, UniProt Q99581 1-238)
# T1 sequence: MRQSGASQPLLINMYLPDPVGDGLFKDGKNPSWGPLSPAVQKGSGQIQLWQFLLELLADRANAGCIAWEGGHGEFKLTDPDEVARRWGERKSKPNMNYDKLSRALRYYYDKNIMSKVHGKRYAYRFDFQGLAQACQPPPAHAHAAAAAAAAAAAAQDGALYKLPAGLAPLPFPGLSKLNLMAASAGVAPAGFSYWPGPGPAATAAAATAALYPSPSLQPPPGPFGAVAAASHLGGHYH
# Procedure, shortened: (§1)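 Binding signal is given per hexamer as its read frequency for a factor divided by its frequency in the tag-only sample. GST-fused human transcription factors were expressed in yeast, captured on glutathione beads, barcoded with DNA and pooled with that sample, then incubated with 200 nmole of a 16-mer random double-stranded DNA library in Tris/NaCl/DTT/glycerol buffer for 30 min at room temperature. The pools were then washed, crosslinked, proximity-ligated, amplified by PCR and sequenced on an Illumina NextSeq500.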
# [2] = target: T2, SPIC (Homo sapiens, UniProt Q8N5J4 1-248)
# T2 sequence: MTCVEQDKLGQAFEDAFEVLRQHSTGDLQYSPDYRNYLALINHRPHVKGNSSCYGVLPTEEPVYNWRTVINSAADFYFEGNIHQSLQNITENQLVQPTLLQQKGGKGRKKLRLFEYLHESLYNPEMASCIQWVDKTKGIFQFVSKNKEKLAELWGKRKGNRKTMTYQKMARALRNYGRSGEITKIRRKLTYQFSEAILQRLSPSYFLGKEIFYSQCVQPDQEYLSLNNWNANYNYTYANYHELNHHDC
# Procedure, shortened: as §1
# [3] = target: T3, ELK4 (Homo sapiens, UniProt P28324-2 1-405)
# T3 sequence: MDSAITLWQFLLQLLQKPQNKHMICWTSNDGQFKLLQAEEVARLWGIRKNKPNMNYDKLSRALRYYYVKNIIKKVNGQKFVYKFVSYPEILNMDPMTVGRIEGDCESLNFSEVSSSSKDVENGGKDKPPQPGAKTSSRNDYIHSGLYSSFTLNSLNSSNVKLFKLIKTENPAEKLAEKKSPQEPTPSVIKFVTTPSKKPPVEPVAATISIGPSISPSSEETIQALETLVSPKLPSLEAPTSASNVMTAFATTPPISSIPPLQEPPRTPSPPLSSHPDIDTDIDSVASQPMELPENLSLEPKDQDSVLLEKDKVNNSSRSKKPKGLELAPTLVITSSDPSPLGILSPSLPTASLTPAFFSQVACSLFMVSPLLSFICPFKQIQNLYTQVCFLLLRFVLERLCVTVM
# Procedure, shortened: as §1
# [4] = target: T4, SPDEF (Homo sapiens, UniProt O95238 1-335)
# T4 sequence: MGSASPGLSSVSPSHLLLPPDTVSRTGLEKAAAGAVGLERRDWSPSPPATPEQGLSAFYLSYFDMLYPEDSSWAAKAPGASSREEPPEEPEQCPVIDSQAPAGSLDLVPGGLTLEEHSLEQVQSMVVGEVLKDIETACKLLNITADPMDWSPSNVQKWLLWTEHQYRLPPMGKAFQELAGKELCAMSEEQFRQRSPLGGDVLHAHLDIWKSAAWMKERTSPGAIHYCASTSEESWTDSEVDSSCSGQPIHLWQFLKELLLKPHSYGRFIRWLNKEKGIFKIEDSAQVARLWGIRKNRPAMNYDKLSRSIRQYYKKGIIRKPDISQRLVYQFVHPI
# Procedure, shortened: as §1
# [5] = target: T5, ELF5 (Homo sapiens, UniProt Q9UKW6-2 1-255)
# T5 sequence: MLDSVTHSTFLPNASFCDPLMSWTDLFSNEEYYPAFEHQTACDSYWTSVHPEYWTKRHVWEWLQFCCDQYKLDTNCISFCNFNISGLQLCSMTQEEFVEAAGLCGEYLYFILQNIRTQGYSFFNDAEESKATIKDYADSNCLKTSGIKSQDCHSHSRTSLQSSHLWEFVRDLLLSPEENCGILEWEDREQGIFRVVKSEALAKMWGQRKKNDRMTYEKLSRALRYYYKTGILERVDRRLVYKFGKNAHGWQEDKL
# Procedure, shortened: as §1
# [6] = target: CRX (Homo sapiens, UniProt O43186 1-299)
# Sequence of CRX (O43186 whole entry): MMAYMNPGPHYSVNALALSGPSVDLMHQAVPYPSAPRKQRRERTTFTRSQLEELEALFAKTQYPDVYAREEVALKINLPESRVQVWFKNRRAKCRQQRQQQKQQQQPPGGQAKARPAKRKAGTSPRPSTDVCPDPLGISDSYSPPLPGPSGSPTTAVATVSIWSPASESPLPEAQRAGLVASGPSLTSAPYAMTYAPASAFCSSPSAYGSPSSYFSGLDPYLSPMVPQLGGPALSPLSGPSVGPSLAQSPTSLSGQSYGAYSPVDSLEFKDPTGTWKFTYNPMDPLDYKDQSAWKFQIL
# Procedure, shortened: as §1
sequence,measurement,setting,value
CGCGAC,binding signal,[1],"1.01 fold enrichment (6-mer frequency, TF over GST control)"
same,binding signal,[2],"1.31 fold enrichment (6-mer frequency, TF over GST control)"
same,binding signal,[3],"1.14 fold enrichment (6-mer frequency, TF over GST control)"
same,binding signal,[4],"1.08 fold enrichment (6-mer frequency, TF over GST control)"
TCGCTG,binding signal,[2],"1.19 fold enrichment (6-mer frequency, TF over GST control)"
same,binding signal,[3],"1.15 fold enrichment (6-mer frequency, TF over GST control)"
CATACC,binding signal,[1],"1.07 fold enrichment (6-mer frequency, TF over GST control)"
same,binding signal,[2],"1.03 fold enrichment (6-mer frequency, TF over GST control)"
same,binding signal,[4],"1.14 fold enrichment (6-mer frequency, TF over GST control)"
same,binding signal,[5],"1.04 fold enrichment (6-mer frequency, TF over GST control)"
CCCCGT,binding signal,[1],"1.01 fold enrichment (6-mer frequency, TF over GST control)"
same,binding signal,[2],"1.05 fold enrichment (6-mer frequency, TF over GST control)"
same,binding signal,[4],"1 fold enrichment (6-mer frequency, TF over GST control)"
same,binding signal,[5],"1.06 fold enrichment (6-mer frequency, TF over GST control)"
GCCGCC,binding signal,[1],"1.05 fold enrichment (6-mer frequency, TF over GST control)"
same,binding signal,[2],"1.03 fold enrichment (6-mer frequency, TF over GST control)"
same,binding signal,[5],"1.01 fold enrichment (6-mer frequency, TF over GST control)"
GTGTCC,binding signal,[1],"1.1 fold enrichment (6-mer frequency, TF over GST control)"
same,binding signal,[2],"1.2 fold enrichment (6-mer frequency, TF over GST control)"
same,binding signal,[4],"1.34 fold enrichment (6-mer frequency, TF over GST control)"
same,binding signal,[5],"1.1 fold enrichment (6-mer frequency, TF over GST control)"
CTGCGG,binding signal,[1],"1.07 fold enrichment (6-mer frequency, TF over GST control)"
same,binding signal,[2],"1.06 fold enrichment (6-mer frequency, TF over GST control)"
same,binding signal,[5],"1.06 fold enrichment (6-mer frequency, TF over GST control)"
CGGAAC,binding signal,[1],"1.16 fold enrichment (6-mer frequency, TF over GST control)"
same,binding signal,[2],"1.09 fold enrichment (6-mer frequency, TF over GST control)"
same,binding signal,[4],"1.32 fold enrichment (6-mer frequency, TF over GST control)"
same,binding signal,[5],"1.3 fold enrichment (6-mer frequency, TF over GST control)"
GGACTC,binding signal,[2],"1.01 fold enrichment (6-mer frequency, TF over GST control)"
same,binding signal,[3],"1.04 fold enrichment (6-mer frequency, TF over GST control)"
TCGTCA,binding signal,[2],"1.15 fold enrichment (6-mer frequency, TF over GST control)"
same,binding signal,[4],"1.06 fold enrichment (6-mer frequency, TF over GST control)"
ACGATG,binding signal,[1],"1.05 fold enrichment (6-mer frequency, TF over GST control)"
same,binding signal,[2],"1.03 fold enrichment (6-mer frequency, TF over GST control)"
same,binding signal,[4],"1.14 fold enrichment (6-mer frequency, TF over GST control)"
same,binding signal,[5],"1.01 fold enrichment (6-mer frequency, TF over GST control)"
GCAATT,binding signal,[1],"1.14 fold enrichment (6-mer frequency, TF over GST control)"
same,binding signal,[3],"1.01 fold enrichment (6-mer frequency, TF over GST control)"
same,binding signal,[4],"1.06 fold enrichment (6-mer frequency, TF over GST control)"
same,binding signal,[5],"1.08 fold enrichment (6-mer frequency, TF over GST control)"
AGTGAC,binding signal,[1],"1.11 fold enrichment (6-mer frequency, TF over GST control)"
same,binding signal,[2],"1.04 fold enrichment (6-mer frequency, TF over GST control)"
same,binding signal,[5],"1.11 fold enrichment (6-mer frequency, TF over GST control)"
GCAACC,binding signal,[1],"1.17 fold enrichment (6-mer frequency, TF over GST control)"
same,binding signal,[2],"1.09 fold enrichment (6-mer frequency, TF over GST control)"
same,binding signal,[4],"1.13 fold enrichment (6-mer frequency, TF over GST control)"
same,binding signal,[5],"1.02 fold enrichment (6-mer frequency, TF over GST control)"
CAACCG,binding signal,[1],"1.28 fold enrichment (6-mer frequency, TF over GST control)"
same,binding signal,[2],"1.02 fold enrichment (6-mer frequency, TF over GST control)"
same,binding signal,[4],"1.15 fold enrichment (6-mer frequency, TF over GST control)"
CATGCA,binding signal,[1],"1.1 fold enrichment (6-mer frequency, TF over GST control)"
same,binding signal,[3],"1.05 fold enrichment (6-mer frequency, TF over GST control)"
same,binding signal,[4],"1.13 fold enrichment (6-mer frequency, TF over GST control)"
same,binding signal,[5],"1.01 fold enrichment (6-mer frequency, TF over GST control)"
AGTGCC,binding signal,[1],"1.04 fold enrichment (6-mer frequency, TF over GST control)"
same,binding signal,[2],"1.19 fold enrichment (6-mer frequency, TF over GST control)"
ACTGTA,binding signal,[1],"1 fold enrichment (6-mer frequency, TF over GST control)"
same,binding signal,[2],"1.24 fold enrichment (6-mer frequency, TF over GST control)"
same,binding signal,[3],"1.08 fold enrichment (6-mer frequency, TF over GST control)"
same,binding signal,[4],"1.02 fold enrichment (6-mer frequency, TF over GST control)"
same,binding signal,[5],"1.07 fold enrichment (6-mer frequency, TF over GST control)"
CCCGGT,binding signal,[1],"1.04 fold enrichment (6-mer frequency, TF over GST control)"
same,binding signal,[2],"1.07 fold enrichment (6-mer frequency, TF over GST control)"
same,binding signal,[3],"1.13 fold enrichment (6-mer frequency, TF over GST control)"
same,binding signal,[4],"1.11 fold enrichment (6-mer frequency, TF over GST control)"
same,binding signal,[5],"1.05 fold enrichment (6-mer frequency, TF over GST control)"
GTCCTG,binding signal,[1],"1.1 fold enrichment (6-mer frequency, TF over GST control)"
same,binding signal,[2],"1.3 fold enrichment (6-mer frequency, TF over GST control)"
same,binding signal,[4],"1.34 fold enrichment (6-mer frequency, TF over GST control)"
same,binding signal,[5],"1.3 fold enrichment (6-mer frequency, TF over GST control)"
ATTGGC,binding signal,[1],"1.13 fold enrichment (6-mer frequency, TF over GST control)"
same,binding signal,[3],"1.06 fold enrichment (6-mer frequency, TF over GST control)"
same,binding signal,[6],"1.07 fold enrichment (6-mer frequency, TF over GST control)"
same,binding signal,[4],"1.12 fold enrichment (6-mer frequency, TF over GST control)"
same,binding signal,[5],"1.08 fold enrichment (6-mer frequency, TF over GST control)"
ACGGTT,binding signal,[2],"1.04 fold enrichment (6-mer frequency, TF over GST control)"
same,binding signal,[4],"1.04 fold enrichment (6-mer frequency, TF over GST control)"
same,binding signal,[5],"1.05 fold enrichment (6-mer frequency, TF over GST control)"
CTATCA,binding signal,[1],"1.02 fold enrichment (6-mer frequency, TF over GST control)"
same,binding signal,[3],"1.06 fold enrichment (6-mer frequency, TF over GST control)"
same,binding signal,[6],"1.01 fold enrichment (6-mer frequency, TF over GST control)"
same,binding signal,[4],"1.07 fold enrichment (6-mer frequency, TF over GST control)"
same,binding signal,[5],"1.01 fold enrichment (6-mer frequency, TF over GST control)"
CGGATC,binding signal,[2],"1.02 fold enrichment (6-mer frequency, TF over GST control)"
same,binding signal,[6],"1.21 fold enrichment (6-mer frequency, TF over GST control)"
same,binding signal,[4],"1.67 fold enrichment (6-mer frequency, TF over GST control)"
same,binding signal,[5],"1.05 fold enrichment (6-mer frequency, TF over GST control)"
TGGTGG,binding signal,[2],"1.03 fold enrichment (6-mer frequency, TF over GST control)"
same,binding signal,[3],"1.04 fold enrichment (6-mer frequency, TF over GST control)"
same,binding signal,[4],"1.02 fold enrichment (6-mer frequency, TF over GST control)"
GGTATG,binding signal,[2],"1.22 fold enrichment (6-mer frequency, TF over GST control)"
same,binding signal,[3],"1.09 fold enrichment (6-mer frequency, TF over GST control)"
same,binding signal,[4],"1.02 fold enrichment (6-mer frequency, TF over GST control)"
GTTGTA,binding signal,[2],"1.01 fold enrichment (6-mer frequency, TF over GST control)"
same,binding signal,[4],"1.04 fold enrichment (6-mer frequency, TF over GST control)"
AGTAAC,binding signal,[2],"1.07 fold enrichment (6-mer frequency, TF over GST control)"
same,binding signal,[5],"1.09 fold enrichment (6-mer frequency, TF over GST control)"
AACGGA,binding signal,[1],"1.35 fold enrichment (6-mer frequency, TF over GST control)"
same,binding signal,[2],"1.04 fold enrichment (6-mer frequency, TF over GST control)"
same,binding signal,[4],"1.23 fold enrichment (6-mer frequency, TF over GST control)"
same,binding signal,[5],"1.11 fold enrichment (6-mer frequency, TF over GST control)"
GTTGCG,binding signal,[2],"1.23 fold enrichment (6-mer frequency, TF over GST control)"
same,binding signal,[3],"1.01 fold enrichment (6-mer frequency, TF over GST control)"
same,binding signal,[5],"1.02 fold enrichment (6-mer frequency, TF over GST control)"
